PubChem BioAssay AID745 (Emory University Molecular Libraries Screening Center, 2007)
Hit rate of the full screen: of about 33,000 compounds, about 40 (0.1%) were called active. This is one part of a sample in which actives are shown more often than they occur. Cut-off read from the data, not from the text of the source: active = z-score below about -3; inactive = the rest.

assay: inhibitors of measles virus growth in cells, primary screen, measles RdRp inhibitor project, cell-based, single point, HTS (AID 745); details: infected Vero cells, GFP fluorescence, 64 h; stronger effect = lower value

Structure (SMILES) | z-score
CCN(CC)C(=O)C1c2cc(OC)c(OC)cc2C(=O)N(C)C1c1ccc(SC)cc1 (stereo not given) | 0.35 (inactive)
CCOc1ccc(C(=O)Nc2ccc3nn(-c4ccc(OC)cc4)nc3c2)cc1Cl | 0.27 (inactive)
O=C(CN1C(=O)c2cccc3cccc1c23)N1CCCCCC1 | 0.09 (inactive)
CN1CCN(C(=O)c2cnn3c(C(F)(F)F)cc(-c4ccc(Br)cc4)nc23)CC1 | -0.34 (inactive)
Cc1ccc(-n2c(SCC(=O)OCc3ccccc3)nc3c(c2=O)SCC3)cc1 | -1 (inactive)
COc1cc(NC(=O)c2cc(-c3ccc(Cl)cc3)on2)c(OC)cc1Cl | -0.12 (inactive)
O=C(O)c1ccc2c(c1)C(=O)N(c1cccc(Oc3ccc4c(c3)C(=O)N(c3ccccc3)C4=O)c1)C2=O | -2.01 (inactive)
CC(=O)c1cccc(N2C(=O)c3ccc(C(=O)OCC(=O)c4cccc([N+](=O)[O-])c4)cc3C2=O)c1 | -0.12 (inactive)
O=C(O)COc1ccc(-c2cc(C(=O)O)c3cc(Br)ccc3n2)cc1 | 0.41 (inactive)
N=C1N=C(N)C(Cc2ccccc2)S1 (stereo not given) | -0.59 (inactive)
CCN1CCN(c2cc(C)c3cc(NC(=O)CCC4CCCC4)ccc3n2)CC1 | -0.38 (inactive)
CCC(=O)Nc1cccc(-c2nc3ncccc3o2)c1 | 0.77 (inactive)
Fc1ccccc1CSc1nc(NCC2CCCO2)c2ccccc2n1 (stereo not given) | -1.9 (inactive)
Cc1ccccc1NC(=O)CC1Sc2ccccc2NC1=O (stereo not given) | -0.07 (inactive)
Cc1ccc(C(=O)Nc2ccc(Br)cn2)cc1C | -0.15 (inactive)
CCCn1c(C(C)NC(=O)C(C)(C)C)nc2ccccc21 (stereo not given) | -0.58 (inactive)
Nc1nnc2c(n1)-c1ccccc1C2=O | 0.84 (inactive)
CC1=C(C(=O)OCC(C)C)C(c2ccc(OCc3ccccc3)cc2)N2C(=O)CCSC2=N1 (stereo not given) | -0.14 (inactive)
COc1ccc2c(c1)c(C(=O)CNc1nc(C)c(C)s1)c(C)n2C | -1 (inactive)
COc1ccc(C2C(C(=O)Nc3ccc(Br)cc3C)c3ccccc3C(=O)N2C)cc1 (stereo not given) | -0.56 (inactive)
COc1ccc(OC)c2[nH]c(=O)c(CCNC(=O)c3ccccc3I)cc12 | -0.19 (inactive)
CCOCCOC(=O)C1=C(C)NC(=O)NC1c1cccc([N+](=O)[O-])c1 (stereo not given) | 4.15 (inactive)
Cc1ccc(S(=O)(=O)n2nc(OC(=O)c3ccc(F)cc3)cc2N)cc1 | -1.65 (inactive)

Structure (SMILES) | z-score
CCOC(=O)c1cnc2ccc(Cl)cc2c1Nc1ccc2c(c1)OCCO2 | -0.29 (inactive)
O=C1CCCN1CCCn1c(=S)[nH]c2ccccc2c1=O | -0.96 (inactive)
Cc1ccc(C2NC(=O)c3c(sc4c3CCCC4)N2)c(O)c1 (stereo not given) | -1.13 (inactive)
O=C(c1ccc(-n2c(=S)[nH]c3ccccc3c2=O)cc1)N1CCN(C2CCCCC2)CC1 | -0.06 (inactive)
O=C(N1CCCc2ccccc21)C12CC3CC(CC(C3)C1)C2 | -0.74 (inactive)
CC(C)c1ccccc1NC(=O)c1ccccc1 | 0.08 (inactive)
CC1=C(C(=O)N2CCOCC2)C(c2cccc(Cl)c2)C2=C(CCCC2=O)N1 (stereo not given) | 0.7 (inactive)
Cc1cccc(NC(N)=Nc2nc(CSc3ccc(Cl)cc3)cc(=O)[nH]2)c1 | 0.03 (inactive)
Cc1ccccc1CSC1=NCCN1C(=O)C12CC3CC(CC(C3)C1)C2 | -0.58 (inactive)
CCn1cc(C(=O)Nc2cc(Cl)ccc2OC)c(=O)c2ccc(C)nc21 | 0.75 (inactive)
COc1ccc(OC)c(C=Nc2oc(-c3ccccc3)c(-c3ccccc3)c2C#N)c1 | -1 (inactive)
O=C(CN1CCN(Cc2cccc(Cl)c2)C1=O)NC1CCCCCCC1 | 0.45 (inactive)
O=C(NCc1ccc(F)cc1)c1ccc2c(=O)n(C3CCCC3)c(=S)[nH]c2c1 | -0.53 (inactive)
Cc1ccc(S(=O)(=O)N2N=C(c3ccccc3)CC2c2ccccc2Cl)cc1 (stereo not given) | 0.52 (inactive)
O=C1CCCc2oc3c(cc(NS(=O)(=O)c4ccc(Cl)cc4)c4ccccc43)c21 | -0.4 (inactive)
CCC(C)NC(=O)C1(C)CCC(=O)N1CCN1CCCCCC1 (stereo not given) | -0.27 (inactive)
Cc1cc(C)cc(NC(=O)CCCn2c(=S)[nH]c3ccccc3c2=O)c1 | -1.99 (inactive)
O=C1C2C3c4ccccc4C(Br)(c4ccccc43)C2C(=O)N1c1ccc([N+](=O)[O-])cc1 (stereo not given) | -0.34 (inactive)
CCOc1ccc(C(=O)Nc2cccc(-c3nc4cc(C)ccc4o3)c2)cc1Br | -0.49 (inactive)
COc1ccc(C2C(C(=O)Nc3ccccc3F)=C(C)NC3=C2C(=O)CCC3)cc1OC (stereo not given) | 0.03 (inactive)
O=C1C2C3c4ccccc4C(C(=O)O)(c4ccccc43)C2C(=O)N1c1ccccc1Cl (stereo not given) | -0.65 (inactive)
COc1ccc(NC(=O)CN(c2cc(C(F)(F)F)ccc2Cl)S(=O)(=O)c2ccccc2)cc1 | -0.33 (inactive)
Cc1cccc(NC(=O)c2cc3c(=O)n4cccc(C)c4nc3s2)c1 | -1.13 (inactive)

Structure (SMILES) | z-score
O=C(O)CCNC(=O)Cn1cnc2sc3c(c2c1=O)CCCC3 | 1.62 (inactive)
C=CCn1c(SCCCC)nc2sc3c(c2c1=O)CCC3 | 1.46 (inactive)
COc1ccc(NC(=O)Cn2c(=O)n(CCc3ccccc3)c(=O)c3c(C)c(C)sc32)cc1 | 2.83 (inactive)
CCC(NS(=O)(=O)c1ccc(Oc2ccc([N+](=O)[O-])cc2)cc1)C12CC3CC(CC(C3)C1)C2 (stereo not given) | -1.36 (inactive)
Cc1cc(C(=O)NCCCN=C2NS(=O)(=O)c3ccccc32)c2ccccc2n1 | 1.11 (inactive)
O=C(CSc1nc2c(cnn2-c2ccc(F)cc2)c(=O)[nH]1)N1CCCCCC1 | -0.88 (inactive)
CCn1cc(C(=O)NCCCN2CCCCCC2)c2cc(OC)c(OC)cc2c1=O | -0.6 (inactive)
CCCCSc1nnc2c(n1)OC(c1ccc3c(c1)OCO3)N(C(C)=O)c1ccccc1-2 (stereo not given) | 0.17 (inactive)
Cc1ccc2nc(-c3ccccc3)c(Nc3ccccc3C)n2c1 | -1.03 (inactive)
CCOC(=O)c1c(C)nc2c(C#N)c(C)n(-c3ccccc3)c2c1-c1ccc(Br)cc1 | 3.74 (inactive)
COc1cc(CNc2ccc3[nH]c(=O)[nH]c3c2)ccc1OCc1cccs1 | -1.62 (inactive)
COc1ccc(C2/C(=C(\O)c3ccccc3)C(=O)C(=O)N2CO)cc1 (stereo not given) | -0.38 (inactive)
CCCCc1ccc(C(=O)Nc2ccc3nc(N4CCN(C)CC4)cc(C)c3c2)cc1 | -0.21 (inactive)
COc1cccc(OC)c1C(=O)Oc1cccc2ccc(C)nc12 | -0.39 (inactive)
CCCCN(C)Cc1c(O)ccc2c(=O)c(Oc3ccc(CC)cc3)c(C(F)(F)F)oc12 | -0.69 (inactive)
COc1cc(C(=O)Nc2ccc(C(C)=O)cc2)cc(OC)c1OC | 0.14 (inactive)
COc1ccc(C=NCCC2(c3ccc(OC)cc3)CCOC(C)(C)C2)cc1 (stereo not given) | -0.17 (inactive)
Cc1cc(N2C(=O)c3ccccc3C2=O)ccc1Br | -1.04 (inactive)
Cc1ccccc1C(=O)Nc1cccc(F)c1 | 1.39 (inactive)
COC(=O)c1sc(=S)n(-c2ccc(OC)c(Cl)c2)c1N | 0.31 (inactive)
CCCCNC(=O)c1ccc[nH]c1=S | 0.16 (inactive)
Cc1ccc(-c2nnn(CC(=O)Nc3ccc(OC(F)(F)F)cc3)n2)cc1 | 0.34 (inactive)
O=C(Nc1ccc(Oc2ccccc2)cc1)c1cn(-c2ccc(Cl)cc2)c(=O)c2ccccc12 | -0.93 (inactive)

Structure (SMILES) | z-score
COc1cc(C2NC(=O)N(C)C(C)=C2C(=O)OCCc2ccccc2)cc(Br)c1O (stereo not given) | -0.63 (inactive)
Cc1ccc(C(=O)CC2(O)C(=O)N(C(C)C)c3ccccc32)c(C)c1 (stereo not given) | -0.29 (inactive)
CCOC(=O)C1CCN(c2nc(-c3cccc(C)c3)nc3ccccc23)CC1 | -0.19 (inactive)
COC(=O)Cn1c(=O)n(-c2ccccc2)c(=O)n1CC(=O)OC | 1.19 (inactive)
Cc1ccc(-c2cc3nc(C)cc(C(F)(F)F)n3n2)cc1 | -0.75 (inactive)
Cc1cccc(C)c1NC(=O)CSc1ccc([N+](=O)[O-])cn1 | 0.01 (inactive)
CCOc1sc2nc(C)n(CC(=O)Nc3ccc(N(C)C)cc3)c(=O)c2c1C | -1.08 (inactive)
CC(=O)N1CCc2cc(Br)cc(S(=O)(=O)NCCCN3CCCCCC3)c21 | 0.64 (inactive)
S=c1[nH]c(-c2ccc(Cl)cc2)cn1-c1cccc(Cl)c1 | -0.55 (inactive)
COc1ccc(OC)c(NC(=O)c2c(NCc3ccc(C)o3)sc3c2CCC3)c1 | -1.95 (inactive)
Cc1noc(NS(=O)(=O)c2ccc(NC(=O)c3cccc(Br)c3)cc2)c1C | 0.43 (inactive)
Cc1ccc(Sc2c(C)nn(C(C)(C)C)c2OC(=O)C2CCCC2)cc1 | -0.01 (inactive)
COc1ccc(-n2cnc3cc(C(=O)NC4CCCC4)ccc32)cc1 | -0.86 (inactive)
CCn1c(SCC(=O)Nc2ccc(F)cc2)nc2c(c1=O)SC(C)C2 (stereo not given) | -0.54 (inactive)
COc1ccccc1-n1c(C)nc2cc(C(=O)NCc3cccnc3)ccc21 | 1.95 (inactive)
O=C(O)c1ccc(-n2cnnn2)cc1 | 1.04 (inactive)
CCC(=O)N1CCc2cc(Br)cc(S(=O)(=O)N3CCCC(C(=O)N4CCN(c5cccc(C(F)(F)F)c5)CC4)C3)c21 (stereo not given) | -0.33 (inactive)
Cn1ncc([N+](=O)[O-])c1C#N | -0.09 (inactive)
CN(C)c1ccc(C(O)(c2ccccc2)c2ccccc2)cc1 | -0.51 (inactive)
Cc1ccc2nc(N3CCC(C(=O)NC4CCCCC4)CC3)[nH]c2c1 | 3.44 (inactive)
Cc1ccc(CNC(=O)CCSCc2cccc(Cl)c2)cc1 | -0.79 (inactive)
